According to the supplement of paper PMC10338343:
± gives the standard deviation.

system: MILI (PIWIL2) piRISC loaded with L1MC piRNA (26 nt); experiment: pre-steady-state target cleavage rate (min^-1); guide: L1MC piRNA 5'p-UAACUAAAUACUAUGCAAGCUGUAGG; MIWI and MILI are mouse PIWI proteins and EfPiwi is from a freshwater sponge; tags in brackets are library labels; higher = faster piRNA-guided slicing of the target; conditions: auxiliary factor: 500 nM mouse GTSF1
Procedure: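 Cleave-'n-Seq: a library of target RNAs (target site embedded in constant flanks, ACAGCATTCCGCGTTAGTGATATCCG... 5' flank; DNA-blocked outside the site) at 0.1 nM was incubated with 1 nM active mouse MILI or MIWI piRISC (synthetic 5'-monophosphorylated piRNA guide) with or without 500 nM mouse GTSF1 at 33 °C for 1 min to 16 h. Uncleaved targets were sequenced and normalised to non-target controls, and the pooled three trials were fitted to a burst-and-steady-state model to give the pre-steady-state cleavage rate (min^-1; k3 is constrained to at most 1e-4). Sequence is the target site only; target names encode pairing extent (gX:gY) and contiguous / 1-mismatch / 2-mismatch / bulge geometry. Fits with R² ≤ 0 are excluded.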

Sequence	pre-steady-state target cleavage rate
UCCUCCUACUGCUUGCAUAGUAAUUAGUUA	0.2 ± 0.014
UCCUGGUACAGCUUGCGUAGUAUUUAGUUA	0.219 ± 0.021
UCCUCCGUACAGCUUGCAUAGUAUUUAGUUA	0.272 ± 0.014
UCCUGCUACCAGCUUGCAUAGUAUUUAGUUA	0.24 ± 0.019
UCCUGCAACAGCUUGGAUAGUAUUUAGUUA	0.251 ± 0.011
UCCUGGUACAGCUUGCUAGUAUUUAGUUA	0.0128 ± 0.0057
UCCUGGUACUCGUUGCAUAGUAUUUAGUAA	0.0635 ± 0.029
UCCUGGUACAGCUUGCAUAGAUUUUAGUUA	0.0355 ± 0.0097
UCCUGGAUGUCGAUGCAUAGUUAUUAGUUA	0.00565 ± 0.0033
UCCUGGAACUGCUUGGAUAGUAUUUAGUUA	0.222 ± 0.013
UCCUGGUACAGCAUGCAUAGUAUUUACUUA	0.0914 ± 0.025
UCCUGGUACAGCAUCCAUAGUAUUUAGUUA	0.262 ± 0.077
UCCUGCUACAGCUUGCAUAGAUAUUUAGUUA	0.0121 ± 0.005
UCCUGGAUCAGCUUGCAUAGUAAAAAGUAA	0.108 ± 0.021
UCCUGGAUCAGCUUGCAUAGUAUUUAUGUUA	0.133 ± 0.017
UCCUCCUACAGCUUGCAUUGUAUUUAGUUA	0.222 ± 0.014
UCCUGCUACAGCUUGCAUAGUUUUUUGUUA	0.112 ± 0.028
UCCUGGUACAGCUUGCAUUGUAUAUAGUUA	0.087 ± 0.018
UCCUGGAACAGCUUGCAUAGUAUAUAGUUA	0.296 ± 0.029
UCCUGGAUGUGCUUGGAUAGUAUUUUGUUA	0.0685 ± 0.02
UCCUCCUACAGCUUGCAUAGUAAUUAGUUA	0.275 ± 0.022
UCCUCCUACAGGCUUGCAUAGUAUUUAGUUA	0.268 ± 0.019

same assay, conditions: auxiliary factor: none (no GTSF1)

Sequence	pre-steady-state target cleavage rate
UCCUCCUACUGCUUGCAUAGUAAUUAGUUA	0.00554 ± 0.0017
UCCUGGUACAGCUUGCGUAGUAUUUAGUUA	0.014 ± 0.004
UCCUCCGUACAGCUUGCAUAGUAUUUAGUUA	0.0094 ± 0.0023
UCCUGCUACCAGCUUGCAUAGUAUUUAGUUA	0.0115 ± 0.0033
UCCUGCAACAGCUUGGAUAGUAUUUAGUUA	0.00806 ± 0.0021
UCCUGGUACAGCUUGCUAGUAUUUAGUUA	0.00634 ± 0.002
UCCUGGUACAGCUUGCAUAGAUUUUAGUUA	0.00346 ± 0.0029
UCCUGGAUGUCGAUGCAUAGUUAUUAGUUA	0.0042 ± 0.0022
UCCUGGAACUGCUUGGAUAGUAUUUAGUUA	0.0109 ± 0.0023
UCCUGGUACAGCAUGCAUAGUAUUUACUUA	0.00419 ± 0.0038
UCCUGGUACAGCAUCCAUAGUAUUUAGUUA	0.00374 ± 0.0027
UCCUGCUACAGCUUGCAUAGAUAUUUAGUUA	0.00419 ± 0.0019
UCCUGGAUCAGCUUGCAUAGUAUUUAUGUUA	0.00471 ± 0.0027
UCCUCCUACAGCUUGCAUUGUAUUUAGUUA	0.00744 ± 0.0019
UCCUGGUACAGCUUGCAUUGUAUAUAGUUA	0.00415 ± 0.0033
UCCUGGAACAGCUUGCAUAGUAUAUAGUUA	0.00847 ± 0.0025
UCCUCCUACAGCUUGCAUAGUAAUUAGUUA	0.00666 ± 0.0023
UCCUCCUACAGGCUUGCAUAGUAUUUAGUUA	0.00802 ± 0.0025
